Measurements published in PubChem BioAssay AID1159580 (chemical genetic matrix, 2015).
Where “and” joins values, the source holds several entries; their conditions need not be identical. Identical values can stand only once. Among all 5,500 compounds or so, about 2,000 (36%) were called active. Roughly 18% stayed inconclusive and do not appear here. Rule as the data show it: active = normalized growth mostly below about 0.91 (no sharp cut-off); inconclusive = no clear call, values can overlap the other calls; inactive = mostly above about 0.92. The list shows a part of the results.

Assay: chemical genetic growth profiling, strain panel (AID 1159580);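 also: tested at 20 µM; growth read once vehicle control cultures reached saturation at 30 °C; 1 = growth at the plate median or of vehicle wells; lower values mean less growth of the strain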
Conditions: S. cerevisiae deletion strains, growth OD

Measured: normalized growth

CC(C)(Sc1cc(C(C)(C)C)c(O)c(C(C)(C)C)c1)Sc1cc(C(C)(C)C)c(O)c(C(C)(C)C)c1
inactive: locus YAL013W, strain DEP1, stronger effect = lower value 1.02 | locus YAL021C, strain ccr4, stronger effect = lower value 1.03 | locus YAL026C, strain drs2, stronger effect = lower value 1.01 | locus YAL030W, strain snc1, stronger effect = lower value 1 | locus YBL061C, strain skt5, stronger effect = lower value 0.993 | locus YBR009C, strain hhf1, stronger effect = lower value 1.02 | locus YBR021W, strain FUR4, stronger effect = lower value 1.01 | locus YBR023C, strain chs3, stronger effect = lower value 0.998 | locus YBR171W, strain sec66, stronger effect = lower value 1 | locus YBR229C, strain ROT2, stronger effect = lower value 1.01 | locus YBR231C, strain swc5, stronger effect = lower value 0.998 | locus YBR279W, strain paf1, stronger effect = lower value 0.993 | locus YCL011C, strain gbp2, stronger effect = lower value 1.02 | locus YCL016C, strain dcc1, stronger effect = lower value 1 | locus YCL029C, strain bik1, stronger effect = lower value 1.04 | locus YCL069W, strain vba3, stronger effect = lower value 1.01 | locus YCR088W, strain abp1, stronger effect = lower value 1 | locus YDL005C, strain med2, stronger effect = lower value 1.02 | locus YDL035C, strain GPR1, stronger effect = lower value 1.02 | locus YDL040C, strain nat1, stronger effect = lower value 0.991 | locus YDL074C, strain BRE1, stronger effect = lower value 1.03 | locus YDL101C, strain DUN1, stronger effect = lower value 1.02 | locus YDL134C, strain PPH21, stronger effect = lower value 1 | locus YDL185W, strain tfp1, stronger effect = lower value 1.02 | locus YDL192W, strain arf1, stronger effect = lower value 1.03 | locus YDR001C, strain nth1, stronger effect = lower value 1.02 | locus YDR069C, strain doa4, stronger effect = lower value 0.999 | locus YDR101C, strain arx1, stronger effect = lower value 1.02 | locus YDR137W, strain rgp1, stronger effect = lower value 0.99 | locus YDR150W, strain NUM1, stronger effect = lower value 1.01 | locus YDR159W, strain sac3, stronger effect = lower value 0.989 | locus YDR162C, strain NBP2, stronger effect = lower value 1.01 | locus YDR195W, strain ref2 1.06 | locus YDR297W, strain sur2, stronger effect = lower value 0.99 | locus YDR318W, strain mcm21, stronger effect = lower value 1.04 | locus YDR334W, strain swr1, stronger effect = lower value 1.02 | locus YDR335W, strain msn5, stronger effect = lower value 1.01 | locus YDR388W, stronger effect = lower value 1.02 | locus YDR392W, strain spt3, stronger effect = lower value 1.03 | locus YDR502C, strain sam2, stronger effect = lower value 1.02 | locus YEL003W, strain gim4, stronger effect = lower value 1.02 | locus YEL037C, strain rad23, stronger effect = lower value 1.01 | locus YEL061C, strain CIN8 (second series), stronger effect = lower value 1.01 | locus YEL061C, strain CIN8, stronger effect = lower value 1.01 | locus YER015W, strain faa2, stronger effect = lower value 1.01 | locus YER016W, strain bim1, stronger effect = lower value 1.01 | locus YER110C, stronger effect = lower value 1.02 | locus YER111C, strain swi4, stronger effect = lower value 1.01 | locus YER155C, strain BEM2 (second series), stronger effect = lower value 0.985 | locus YER155C, strain BEM2, stronger effect = lower value 1.01 | locus YER167W, strain BCK2, stronger effect = lower value 1.03 | locus YFR010W, strain ubp6, stronger effect = lower value 1.04 | locus YGL078C, strain dbp3, stronger effect = lower value 1.03 | locus YGL167C, strain pmr1, stronger effect = lower value 0.998 | locus YGL173C, strain kem1, stronger effect = lower value 0.986 | locus YGL227W, strain vid30, stronger effect = lower value 1.02 | locus YGL240W, strain doc1, stronger effect = lower value 0.958 | locus YGL248W, strain PDE1, stronger effect = lower value 1.01 | locus YGL253W, strain hxk2, stronger effect = lower value 1.02 | locus YGR078C, strain PAC10, stronger effect = lower value 1.02 | locus YGR135W, strain pre9, stronger effect = lower value 1.04 | locus YGR229C, strain SMI1, stronger effect = lower value 1.02 | locus YGR252W, strain gcn5, stronger effect = lower value 1.06 | locus YHR013C, strain ard1, stronger effect = lower value 1 | locus YHR027C, strain rpn1, stronger effect = lower value 1 | locus YHR030C, strain SLT2, stronger effect = lower value 1.02 and 0.989 | locus YHR079C, strain IRE1 (second series), stronger effect = lower value 1.02 | locus YHR079C, strain IRE1, stronger effect = lower value 1 | locus YHR094C, strain hxt1, stronger effect = lower value 1.02 | locus YHR129C, strain ARP1, stronger effect = lower value 1.01 | locus YHR142W, strain chs7, stronger effect = lower value 1.04 | locus YHR200W, strain rpn10, stronger effect = lower value 1.01 | locus YIL066C, strain RNR3, stronger effect = lower value 1.01 | locus YIL073C, strain SPO22, stronger effect = lower value 1.05 | locus YIL125W, strain kgd1, stronger effect = lower value 1.02 | locus YIR030C, strain dcg1, stronger effect = lower value 1.02 | locus YJL092W, strain hpr5, stronger effect = lower value 1.01 | locus YJL095W, strain BCK1 (second series), stronger effect = lower value 1 | locus YJL095W, strain BCK1, stronger effect = lower value 1.05 and 0.992 | locus YJL115W, strain asf1, stronger effect = lower value 0.993 | locus YJL129C, strain trk1, stronger effect = lower value 1.02 | locus YJL134W, strain LCB3, stronger effect = lower value 1.01 | locus YJL154C, strain vps35, stronger effect = lower value 1.01 | locus YJL164C, strain tpk1, stronger effect = lower value 1.01 | locus YJL166W, strain qcr8, stronger effect = lower value 1.01 | locus YJL168C, strain set2, stronger effect = lower value 1.02 | locus YJL187C, strain SWE1 (second series), stronger effect = lower value 1.02 | locus YJL187C, strain SWE1, stronger effect = lower value 1 | locus YJR043C, strain POL32, stronger effect = lower value 1.03 | locus YJR066W, strain TOR1, stronger effect = lower value 0.9
active: locus YGL086W, strain mad1, stronger effect = lower value 1.35 [resistant]
